{
  "source": "PubChem BioAssay (Tox21)",
  "note": "Activity calls are given as the source filed them. Where a call stands in place of a potency, no number is given. The call rests on the fitted dose curve.",
  "data": [
    {"target": "Acetylcholinesterase (Homo sapiens) (UniProt P22303)", "sequence (P22303 whole entry, looked up)": "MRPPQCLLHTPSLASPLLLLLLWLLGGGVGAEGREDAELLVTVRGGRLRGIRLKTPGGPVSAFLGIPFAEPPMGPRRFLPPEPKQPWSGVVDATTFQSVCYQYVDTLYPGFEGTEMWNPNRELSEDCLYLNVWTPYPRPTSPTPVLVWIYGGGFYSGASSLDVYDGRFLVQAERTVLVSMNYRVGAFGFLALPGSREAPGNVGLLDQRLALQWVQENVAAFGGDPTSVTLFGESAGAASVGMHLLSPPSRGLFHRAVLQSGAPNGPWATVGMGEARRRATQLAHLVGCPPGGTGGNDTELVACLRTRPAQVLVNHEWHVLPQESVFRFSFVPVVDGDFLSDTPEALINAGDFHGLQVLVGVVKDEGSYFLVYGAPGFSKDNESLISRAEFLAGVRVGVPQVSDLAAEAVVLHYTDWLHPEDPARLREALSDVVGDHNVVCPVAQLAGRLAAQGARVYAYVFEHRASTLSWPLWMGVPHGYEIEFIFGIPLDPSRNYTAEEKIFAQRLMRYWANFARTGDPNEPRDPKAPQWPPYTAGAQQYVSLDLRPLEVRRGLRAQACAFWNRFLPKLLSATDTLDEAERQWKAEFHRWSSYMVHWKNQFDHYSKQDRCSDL", "assay": "Acetylcholinesterase (AChE) small molecule antagonists: enzyme-based qHTS assay with human liver microsomes (AID 1347399); further: nearly all actives have a fitted effect of over 60% in size", "conditions": "Potency: qHTS inhibition; outcome: qHTS inhibition; series mostly up to 115 µM", "method_in_brief": "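Recombinant human AChE (50 mU/mL in the enzyme mix) and human liver microsomes (0.25 mg/mL final) were preincubated with compound and NADPH (0.25 mg/mL final) for 30 min at 37 C. Acetylthiocholine/DTNB was then added; thiocholine was read colorimetrically after 10 min at room temperature.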", "values": [
      {"smiles": "CO[C@H]1C=CO[C@@]2(C)Oc3c(C)c(O)c4c(O)c(c5c(c4c3C2=O)=NC2(CCN(CC(C)C)CC2)N=5)NC(=O)/C(C)=C\\C=C/[C@H](C)[C@H](O)[C@@H](C)[C@@H](O)[C@@H](C)[C@H](OC(C)=O)[C@@H]1C", "Potency": "inactive"},
      {"smiles": "CC(=O)Nc1cccc(O)c1", "Potency": "inactive"},
      {"smiles": "CC(=O)OCC(=O)[C@@]1(O)CC[C@H]2[C@@H]3CCC4=CC(=O)C=C[C@]4(C)[C@H]3[C@@H](O)C[C@@]21C", "Potency": "inactive"},
      {"smiles": "N#Cc1ccc(C(=O)O)cc1", "Potency": "inactive"},
      {"smiles": "CN(C)[C@@H]1C(=O)C(C(N)=O)=C(O)[C@@]2(O)C(=O)C3=C(O)c4c(O)cccc4C[C@H]3C[C@@H]12", "Potency": "inactive"},
      {"smiles": "O=c1oc(=O)c2cc3c(=O)oc(=O)c3cc12", "Potency": "inactive"},
      {"smiles": "CCCCCCCCCCCCN1CCCC1=O", "Potency": "inactive"},
      {"smiles": "COc1ccc(Nc2ccc(OC)cc2)cc1", "Potency": "inactive"},
      {"smiles": "COc1ccc([C@@H]2Sc3ccccc3N(CCN(C)C)C(=O)[C@@H]2OC(C)=O)cc1", "Potency": "inactive"},
      {"smiles": "CC1=Nc2ccccc2C1(C)C", "Potency": "inactive"},
      {"smiles": "CC(C)(C(=O)c1cccnc1)c1cccnc1", "Potency": "inactive"},
      {"smiles": "OCCN1C[C@H](O)[C@@H](O)[C@H](O)[C@H]1CO", "Potency": "inactive"},
      {"smiles": "c1ccc2ncccc2c1", "Potency": "inactive"},
      {"smiles": "CC(CN(CCN(CC(C)OCCO)CC(C)OCCO)CC(C)OCCO)OCCO", "note": "(stereo not given)", "Potency": "inactive"},
      {"smiles": "CC(=O)CC(C)(C)C1CCCCC1", "Potency": "inactive"},
      {"smiles": "NCc1cccc(CN)c1", "Potency": "inactive"},
      {"smiles": "CCC(=O)OCCc1ccccc1", "Potency": "inactive"},
      {"smiles": "CCC(C)(O)CCCC(C)C", "note": "(stereo not given)", "Potency": "inactive"},
      {"smiles": "Cc1c(-c2cccnc2)c2ccccc2n1CCCCC(=O)O", "Potency": "inactive"},
      {"smiles": "CCOC(=O)/C=C/C(=O)O", "Potency": "inactive"},
      {"smiles": "CC1=CC(C)(C)Nc2ccccc21", "Potency": "inactive"},
      {"smiles": "NC(=O)Nc1nc2ccccc2[nH]1", "Potency": "inactive"},
      {"smiles": "O=Cc1ccccc1Cl", "Potency": "inactive"},
      {"smiles": "Fc1ccccc1[C@@H](F)COC1CCC(Nc2ncnc3[nH]ncc23)CC1", "note": "(stereo not given in full)", "Potency": "inactive"},
      {"smiles": "Cc1cc(Nc2ccc(O)cc2)ccc1N", "Potency": "inactive"},
      {"smiles": "O=C(O)CCC(=O)O", "Potency": "inactive"},
      {"smiles": "C=CCCC=C", "Potency": "inactive"},
      {"smiles": "O=[N+]([O-])C(CO)(CO)CO", "Potency": "inactive"},
      {"smiles": "CC(=O)c1ccc2ccccc2c1", "Potency": "inactive"},
      {"smiles": "O=C(O)c1ccccc1C(=O)O", "Potency": "inactive"},
      {"smiles": "CC(C)CC(C)O", "note": "(stereo not given)", "Potency": "inactive"},
      {"smiles": "Nc1ccc(S(=O)(=O)Nc2ccc(Cl)nn2)cc1", "Potency": "inactive"},
      {"smiles": "ONc1ccccc1", "Potency": "inactive"},
      {"smiles": "CC(=O)CC(=O)Nc1ccccc1C", "Potency": "inactive"},
      {"smiles": "CC(C)C(=O)c1ccccc1", "Potency": "inactive"},
      {"smiles": "O=[N+]([O-])c1cccc(S(=O)(=O)O)c1", "Potency": "inactive"},
      {"smiles": "CC(=O)N1C[C@H](O)C[C@H]1C(=O)O", "Potency": "inactive"},
      {"smiles": "CC(=O)OCC(=O)[C@H]1CC[C@H]2[C@@H]3CCC4=CC(=O)CC[C@]4(C)[C@H]3CC[C@]12C", "Potency": "inactive"},
      {"smiles": "O=C(O)CC(C(=O)O)S(=O)(=O)O", "note": "(stereo not given)", "Potency": "inactive"},
      {"smiles": "O=[N+]([O-])c1cccc(Cl)c1", "Potency": "inactive"}
    ]}
  ]
}
